“And” between values parts separate entries of the source, which are not always exact repeats. Equal values may be shown once. Among all 5,500 compounds or so, about 2,000 (36%) were called active. Not shown: some 18% with an inconclusive outcome. Rule as the data show it: active = normalized growth mostly below about 0.91 (no sharp cut-off); inconclusive = no clear call, values can overlap the other calls; inactive = mostly above about 0.92. The list shows a part of the results.
Test: chemical genetic growth profiling, strain panel (AID 1159580);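 also: tested at 20 µM; growth read once vehicle control cultures reached saturation at 30 °C; 1 = growth at the plate median or of vehicle wells; lower values mean less growth of the strain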
Conditions: S. cerevisiae deletion strains, growth OD

Measured: normalized growth

c1ccc2c(c1)CN1CCCC1=N2
inactive: locus YAL021C, strain ccr4, stronger effect = lower value 0.998 | locus YAL026C, strain drs2, stronger effect = lower value 1 | locus YAL030W, strain snc1, stronger effect = lower value 1 | locus YBL061C, strain skt5, stronger effect = lower value 0.999 | locus YBR009C, strain hhf1, stronger effect = lower value 0.987 | locus YBR023C, strain chs3, stronger effect = lower value 1 | locus YBR171W, strain sec66, stronger effect = lower value 1 | locus YBR229C, strain ROT2, stronger effect = lower value 1.01 | locus YBR231C, strain swc5, stronger effect = lower value 0.997 | locus YBR279W, strain paf1, stronger effect = lower value 0.996 | locus YCL011C, strain gbp2, stronger effect = lower value 1.01 | locus YCL016C, strain dcc1, stronger effect = lower value 0.997 | locus YCL029C, strain bik1, stronger effect = lower value 0.972 | locus YCL061C, strain MRC1, stronger effect = lower value 1.01 | locus YCL069W, strain vba3, stronger effect = lower value 1 | locus YCR088W, strain abp1, stronger effect = lower value 0.998 | locus YDL005C, strain med2, stronger effect = lower value 0.993 | locus YDL035C, strain GPR1, stronger effect = lower value 1.03 | locus YDL040C, strain nat1, stronger effect = lower value 1 | locus YDL074C, strain BRE1, stronger effect = lower value 1.01 | locus YDL101C, strain DUN1, stronger effect = lower value 0.99 | locus YDL134C, strain PPH21, stronger effect = lower value 1.01 | locus YDL185W, strain tfp1, stronger effect = lower value 0.971 | locus YDL192W, strain arf1, stronger effect = lower value 0.985 | locus YDR001C, strain nth1, stronger effect = lower value 0.992 | locus YDR069C, strain doa4, stronger effect = lower value 1 | locus YDR101C, strain arx1, stronger effect = lower value 0.978 | locus YDR137W, strain rgp1, stronger effect = lower value 1.01 | locus YDR150W, strain NUM1, stronger effect = lower value 0.998 | locus YDR159W, strain sac3, stronger effect = lower value 0.991 | locus YDR162C, strain NBP2, stronger effect = lower value 1.02 | locus YDR195W, strain ref2 0.968 | locus YDR297W, strain sur2, stronger effect = lower value 1 | locus YDR318W, strain mcm21, stronger effect = lower value 0.988 | locus YDR334W, strain swr1, stronger effect = lower value 0.999 | locus YDR335W, strain msn5, stronger effect = lower value 1.01 | locus YDR388W, stronger effect = lower value 0.989 | locus YDR392W, strain spt3, stronger effect = lower value 0.919 | locus YDR502C, strain sam2, stronger effect = lower value 0.988 | locus YEL003W, strain gim4, stronger effect = lower value 0.999 | locus YEL037C, strain rad23, stronger effect = lower value 0.999 | locus YEL061C, strain CIN8 (second series), stronger effect = lower value 0.996 | locus YEL061C, strain CIN8, stronger effect = lower value 1 | locus YER015W, strain faa2, stronger effect = lower value 0.998 | locus YER016W, strain bim1, stronger effect = lower value 1 | locus YER110C, stronger effect = lower value 0.967 | locus YER111C, strain swi4, stronger effect = lower value 1 | locus YER155C, strain BEM2 (second series), stronger effect = lower value 1 | locus YER155C, strain BEM2, stronger effect = lower value 0.993 | locus YER167W, strain BCK2, stronger effect = lower value 1 | locus YFR010W, strain ubp6, stronger effect = lower value 1 | locus YGL078C, strain dbp3, stronger effect = lower value 0.993 | locus YGL086W, strain mad1, stronger effect = lower value 0.967 | locus YGL167C, strain pmr1, stronger effect = lower value 0.995 | locus YGL173C, strain kem1, stronger effect = lower value 0.997 | locus YGL227W, strain vid30, stronger effect = lower value 0.993 | locus YGL240W, strain doc1, stronger effect = lower value 1.01 | locus YGL248W, strain PDE1, stronger effect = lower value 1 | locus YGL253W, strain hxk2, stronger effect = lower value 1 | locus YGR078C, strain PAC10, stronger effect = lower value 1.01 | locus YGR135W, strain pre9, stronger effect = lower value 0.998 | locus YGR229C, strain SMI1, stronger effect = lower value 1.03 | locus YGR252W, strain gcn5, stronger effect = lower value 1.1 | locus YHR013C, strain ard1, stronger effect = lower value 0.983 | locus YHR027C, strain rpn1, stronger effect = lower value 1.01 | locus YHR030C, strain SLT2, stronger effect = lower value 1.01 and 0.994 | locus YHR079C, strain IRE1 (second series), stronger effect = lower value 0.97 | locus YHR079C, strain IRE1, stronger effect = lower value 1.02 | locus YHR094C, strain hxt1, stronger effect = lower value 0.991 | locus YHR129C, strain ARP1, stronger effect = lower value 0.995 | locus YHR142W, strain chs7, stronger effect = lower value 1.01 | locus YHR200W, strain rpn10, stronger effect = lower value 0.979 | locus YIL066C, strain RNR3, stronger effect = lower value 1.01 | locus YIL073C, strain SPO22, stronger effect = lower value 0.906 | locus YIL125W, strain kgd1, stronger effect = lower value 0.989 | locus YIR030C, strain dcg1, stronger effect = lower value 0.985 | locus YJL092W, strain hpr5, stronger effect = lower value 0.995 | locus YJL095W, strain BCK1 (second series), stronger effect = lower value 1 | locus YJL095W, strain BCK1, stronger effect = lower value 1 and 0.988 | locus YJL115W, strain asf1, stronger effect = lower value 1 | locus YJL129C, strain trk1, stronger effect = lower value 1.01 | locus YJL134W, strain LCB3, stronger effect = lower value 1.01 | locus YJL154C, strain vps35, stronger effect = lower value 0.996 | locus YJL164C, strain tpk1, stronger effect = lower value 1.01 | locus YJL166W, strain qcr8, stronger effect = lower value 1 | locus YJL168C, strain set2, stronger effect = lower value 0.98 | locus YJL187C, strain SWE1 (second series), stronger effect = lower value 0.99 | locus YJL187C, strain SWE1, stronger effect = lower value 1 | locus YJR043C, strain POL32, stronger effect = lower value 1.06 | locus YJR066W, strain TOR1, stronger effect = lower value 0.989 | locus YKL009W, strain mrt4, stronger effect = lower value 0.955 | locus YKL068W, stronger effect = lower value 0.984 | locus YKL085W, strain MDH1 (second series), stronger effect = lower value 0.981 | locus YKL085W, strain MDH1, stronger effect = lower value 0.981 | locus YKL160W, strain elf1, stronger effect = lower value 1 | locus YKL190W, strain CNB1, stronger effect = lower value 1.01 | locus YKR001C, strain vps1, stronger effect = lower value 0.98 | locus YKR026C, strain gcn3, stronger effect = lower value 0.992 | locus YKR091W, strain srl3, stronger effect = lower value 0.994 | locus YLL001W, strain dnm1, stronger effect = lower value 0.988 | locus YLL026W, stronger effect = lower value 0.996 | locus YLL041C, strain sdh2, stronger effect = lower value 0.996 | locus YLR027C, strain aat2, stronger effect = lower value 1.01 | locus YLR039C, strain RIC1, stronger effect = lower value 1.01 | locus YLR058C, strain SHM2, stronger effect = lower value 1 | locus YLR102C, strain apc9, stronger effect = lower value 0.981 | locus YLR113W, strain HOG1, stronger effect = lower value 0.973 | locus YLR221C, strain rsa3, stronger effect = lower value 0.999 | locus YLR258W, strain gsy2, stronger effect = lower value 1 | locus YLR262C, strain YPT6 (second series), stronger effect = lower value 1.02 | locus YLR262C, strain YPT6, stronger effect = lower value 1.04 | locus YLR268W, strain sec22, stronger effect = lower value 0.951 | locus YLR320W, strain mms22, stronger effect = lower value 1.01 | locus YLR330W, strain CHS5, stronger effect = lower value 0.996 | locus YLR342W, strain FKS1 (second series), stronger effect = lower value 1.08 | locus YLR342W, strain FKS1, stronger effect = lower value 1.01 | locus YLR357W, strain rsc2, stronger effect = lower value 0.991 | locus YLR370C, strain arc18, stronger effect = lower value 1.01 | locus YLR371W, strain rom2, stronger effect = lower value 0.965 | locus YLR384C, strain iki3, stronger effect = lower value 0.988 | locus YLR418C, strain cdc73, stronger effect = lower value 1 | locus YML016C, strain PPZ1, stronger effect = lower value 1 | locus YML032C, strain rad52, stronger effect = lower value 1.01 | locus YML120C, strain ndi1, stronger effect = lower value 1.01 | locus YML124C, strain tub3, stronger effect = lower value 1 | locus YMR058W, strain fet3, stronger effect = lower value 1 | locus YMR078C, strain ctf18, stronger effect = lower value 0.959 | locus YMR125W, strain sto1, stronger effect = lower value 1.01 | locus YMR129W, stronger effect = lower value 0.976 | locus YMR205C, strain PFK2, stronger effect = lower value 0.99 | locus YMR223W, strain ubp8, stronger effect = lower value 0.992 | locus YMR231W, strain pep5, stronger effect = lower value 0.996 | locus YMR263W, strain SAP30, stronger effect = lower value 0.991 | locus YMR307W, strain GAS1, stronger effect = lower value 1.21 | locus YNL067W, strain RPL9B, stronger effect = lower value 0.979 | locus YNL071W, strain lat1, stronger effect = lower value 1.01 | locus YNL153C, strain GIM3, stronger effect = lower value 1 | locus YNL183C, strain NPR1, stronger effect = lower value 0.967 | locus YNL209W, strain ssb2, stronger effect = lower value 1 | locus YNL233W, strain BNI4, stronger effect = lower value 1 | locus YNL248C, strain rpa49, stronger effect = lower value 1.01 | locus YNL250W, strain rad50, stronger effect = lower value 0.937 | locus YNL271C, strain bni1, stronger effect = lower value 0.989 | locus YNL298W, strain CLA4, stronger effect = lower value 0.996 | locus YNL307C, strain MCK1, stronger effect = lower value 0.972 | locus YNL322C, strain KRE1 (second series), stronger effect = lower value 1 | locus YNR049C, strain mso1, stronger effect = lower value 1 | locus YNR052C, strain pop2, stronger effect = lower value 0.992 | locus YOL006C, strain TOP1, stronger effect = lower value 0.918 | locus YOL012C, strain htz1 0.782 | locus YOL147C, strain pex11, stronger effect = lower value 0.995 | locus YOR001W, strain rrp6, stronger effect = lower value 1 | locus YOR061W, strain CKA2, stronger effect = lower value 0.998 | locus YOR069W, strain VPS5, stronger effect = lower value 0.998 | locus YOR070C, strain gyp1, stronger effect = lower value 0.993 | locus YOR080W, strain dia2, stronger effect = lower value 0.992 | locus YOR083W, strain WHI5, stronger effect = lower value 1 | locus YOR106W, strain vam3, stronger effect = lower value 1.02 | locus YOR136W, strain idh2, stronger effect = lower value 0.976 | locus YOR144C, strain elg1, stronger effect = lower value 1.01 | locus YOR184W, strain ser1, stronger effect = lower value 0.992 | locus YOR231W, strain MKK1, stronger effect = lower value 1.02 | locus YOR265W, strain rbl2, stronger effect = lower value 1.01 | locus YOR270C, strain vph1, stronger effect = lower value 1.02 | locus YOR290C, strain snf2, stronger effect = lower value 0.955 | locus YOR316C, strain cot1, stronger effect = lower value 0.98 | locus YPL051W, strain arl3, stronger effect = lower value 1.01 | locus YPL055C, strain LGE1, stronger effect = lower value 1 | locus YPL078C, strain atp4, stronger effect = lower value 1.01 | locus YPL106C, strain sse1, stronger effect = lower value 1.02 | locus YPL240C, strain hsp82, stronger effect = lower value 0.992 | locus YPL256C, strain CLN2, stronger effect = lower value 1 | locus YPR119W, strain clb2, stronger effect = lower value 0.966 | locus YPR141C, strain kar3, stronger effect = lower value 0.969 | locus YPR163C, strain tif3, stronger effect = lower value 0.997 | locus YPR167C, strain met16, stronger effect = lower value 0.976 | strain wtn01, stronger effect = lower value 0.957
active: locus YBR021W, strain FUR4, stronger effect = lower value 1.19 [resistant]

Reference: PubChem BioAssay AID1159580 (chemical genetic matrix, 2015)
